Measured values as given in the supplement of paper PMC6518042.

Each molecule was assayed on Pectobacterium parmentieri SCC3193 (assay: DuctApe activity index (growth/respiration on compound as sole nutrient source, blank-subtracted) (activity index (0-3)); higher = stronger utilization of the compound, active = 3 or more). Details: nutrient role (plate category): carbon.
Method: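 Biolog Phenotype Microarray plates PM1, PM2A (carbon), PM3 (nitrogen) and PM4 (phosphorus/sulfur) inoculated with P. parmentieri SCC3193 in M9-C minimal salts medium with Biolog dye A, and read in the OmniLog for 46 h. Each well was tested in triplicate and the experiment was run twice. DuctApe computed a blank-subtracted activity index (AV, 0-3) from the mean curves; growth is positive at AV >= 3 and negative at AV <= 2.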

DuctApe activity index, inactive:
OC[C@@H](O)C(O)[C@H](O)CO [D-Arabitol] 0
O=C(O)[C@@H](O)[C@H](O)C(=O)O [D-Tartaric acid] 0
CO[C@@H]1OC[C@@H](O)[C@H](O)[C@H]1O [b-Methyl-D-Xyloside] 0
O=C(O)CC(O)(CC(=O)O)C(=O)O [Citric acid] 2
O=C(O)[C@H]1OC(O)[C@H](O)[C@@H](O)[C@@H]1O (stereo partly drawn) [D-Glucuronic acid] 0
CCCCCC(=O)O [Caproic acid] 0
OC[C@H]1OC(O[C@H]2[C@H](O)[C@@H](CO)OC(O[C@H]3[C@H](O)[C@@H](CO)OC(O)[C@@H]3O)[C@@H]2O)[C@H](O)[C@@H](O)[C@@H]1O (stereo not given in full) [Laminarin] 0
CO[C@@H]1O[C@H](CO)[C@H](O)[C@H](O)[C@H]1O [b-Methyl-D-Galactoside] 2
CCCCCCCCCC(=O)O [Capric acid] 0
C[C@@H](O)[C@H](O)[C@H](O)[C@@H](O)C=O [D-Fucose] 0
CC(O)CO (stereo not given) [1,2-Propanediol] 0

DuctApe activity index, active:
O=P(O)(O)OC[C@H]1OC(O)(CO)[C@@H](O)[C@@H]1O (stereo partly drawn) [D-Fructose-6-Phosphate] 3
O=C1O[C@H]([C@@H](O)CO)[C@@H](O)[C@@H]1O [L-Galactonic acid-g-Lactone] 3
OCC1OC(O)(CO)C(O)C1O [D-Fructose] 3
C[C@@H]1OC(O)[C@H](O)[C@H](O)[C@H]1O (stereo partly drawn) [L-Rhamnose] 3
